Experimental data taken from the supplement of paper PMC6555819.

How the values were obtained:
Test in all cases: PBM binding z-score (relative to random genomic background probes); higher = stronger binding; sequences stand for … in GC…GCGATTGACAGCGTAGAATGAAGG
[1] = system: RARb homodimer (NR concentration 270 nM)
How it was run: (§1)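 Antibodies against each partner of ligand-free nuclear receptor dimers (one per run) detected binding on custom Agilent 4×180K protein-binding microarrays after 1 h incubation. The double-stranded probes had 34-nt variable regions carrying direct-repeat seeds, single-nucleotide variants, half-site ablations and random human genomic background sequences. Binding z-scores, from regression-normalized fluorescence, use the random background probes as reference.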

[2] = system: RARg:RXRa (NR concentration 270 nM, RXRa partner concentration 90 nM)
How it was run: as §1

[3] = system: RARg homodimer (NR concentration 270 nM)
How it was run: as §1

[4] = system: RXRa DBDmut IVT, anti-RXR (DBD mutation: RXRa K156A/R161A, NR concentration 90 nM)
How it was run: as §1

[5] = system: RXRa homodimer (NR concentration 180 nM)
How it was run: as §1

[6] = system: THRa:RXRa (NR concentration 90 nM, RXRa partner concentration 90 nM)
How it was run: as §1

[7] = system: THRa homodimer (NR concentration 90 nM)
How it was run: as §1

[8] = system: VDR homodimer (NR concentration 270 nM)
How it was run: as §1

Sequence	PBM binding z-score [1]	PBM binding z-score [2]	PBM binding z-score [3]	PBM binding z-score [4]	PBM binding z-score [5]	PBM binding z-score [6]	PBM binding z-score [7]	PBM binding z-score [8]
ATCGAAAGGTCGAGGTGAGTAAAGAGAAAGGGAA	2.34	4.22	4.38	0.813	4.08	2.63	0.539	0.357
TCTCGGAGGACTCGAAAGGTCAGAGCTCGACATC	4.25	3.85	3.31	0.558	3.57	2.68	0.256	0.189
ATCTCTAGGTATAAGTTCAGTGAATCCCGAGGAT	1.42	1.17	1.31	0.993	0.674	0.824	0.567	2.79
TAGCCCAGGTCAGATCGGGCCAGTATACGCTATA	2.03	2.82	3.39	-0.536	1.77	4.22	0.917	-0.0558
GTACCAAGGTGAATAGGTCGTTGTTGAGTAGGCG	1.89	2.4	1.05	0.135	1.64	1.81	0.601	0.168
GCTATAAGTTGAAAGGGCAACCGAATGATTCTCG	2.13	2.28	1.81	1.24	2.42	1.16	-0.205	0.188
CAAACTAGCTCACCGGAAGGTCAAAGTCCGCATG	3.98	3.23	2.5	0.916	3.25	2.67	1.55	2.17
CCTACTGGGCGAAAAAGGTCATTGATGCCGATAA	4	3.97	3.43	0.151	4.51	3.05	-0.0329	1.75
CCTTACGGGTCAAGGCTATAGCACGGGTGGTACG	2.91	4.66	4.36	0.343	5.14	2.39	-0.0277	0.575
CGTCCAAGGTCAAAGGCCAGTGAAGAGATGACGG	4.03	6.17	6.72	3.33	6.48	3.82	1.82	3.32
GCTATTATTTGAAAGGGCAACCGAATGATTCTCG	2.11	1.12	1.27	0.947	1.03	0.568	0.3	0.995
GCTAGCAGGCCATTTGGGTCACTCATTGACGGGC	1.77	0.783	1.14	0.292	0.477	1.69	0.799	0.121
CGTCCAAGGTCAATGCTAGGTCAGTGATAGCATT	5.15	7.48	6.91	3.87	5.32	4.38	3.02	3.54
CGTTACGGGTCACTCCAGGTTATAGCATCGGAGT	3.08	4.49	4.8	1.5	4.86	4.97	0.567	1.17
TCTAGCAGGCCAGAGGGTCTCTCAAGAGGTACGG	-0.406	-0.564	-0.595	-0.155	-0.223	-1.48	-0.98	-0.83
TTGCCAAGGTGAGCTGAGGTCGTTGATCCAACTC	1.42	1.02	0.784	-0.052	0.78	4.62	2.03	1.75
ATCTCTGGGTAAAGTTCAGTGAAAGATCGATAGA	2.68	2.19	2.4	1.43	1.57	1.11	0.412	1.62
CCTGCTAGGTCATGGTCATCTAATCTACAGTATG	3.47	4	4.75	1.78	2.78	3.08	1.52	0.674
ATTTCTAGGTAAAGATAGTTCAGTGAATGCAAAT	0.935	0.671	0.813	0.38	0.418	1.02	0.00694	0.94

Sequence	PBM binding z-score [1]	PBM binding z-score [2]	PBM binding z-score [3]	PBM binding z-score [4]	PBM binding z-score [5]	PBM binding z-score [6]	PBM binding z-score [7]	PBM binding z-score [8]
CCTACTGGGACATCAGGTCATTGATATCAACGTT	2.48	1.91	1.87	0.77	1.54	3.23	3.41	2.42
TTACCAAGGTGAAGCTCGTTGATCCCTCTGTAGA	0.199	0.159	-0.0803	-0.864	0.473	1.57	0.166	-0.835
CCTACTGGGCCAGAAAGGTCATTGATGCCGATAA	4.36	4.7	4.43	0.0732	5.18	2.88	0.378	2.56
CGAACTAGGTCTAGGACAGTGAATCTCCGCACGC	-0.234	-0.33	-0.233	0.104	-0.217	0.316	0.0986	-0.409
TCTAGTAGGTTAGTCGGGGCATTCAGCCAACATA	1.04	0.36	0.358	1.33	0.381	1.4	0.765	1.14
CTACCAACGTGAACAAGGTCGTTGATTACTATTC	1.42	0.533	0.432	1.53	0.896	1.82	1.41	1.88
CCTTACGGGTCACGAGGTGATAGCACGACGAGCG	3.52	5.58	5.46	1.66	6.44	3.48	0.888	1.15
ACTATTATTTGAGACGAGGGCAACCGATAGGTTG	1.51	0.808	0.929	1.03	0.916	1.12	1.07	1.75
AGTCAAAGTGCAGGACGAGGTAACGTAAAGCACG	0.382	0.878	1.15	-0.269	0.45	2.23	0.449	0.0328
TCATATAGGTAAACAAGTGAAAGTCCGTAAGTTA	0.321	0.396	0.548	1.76	1.12	0.265	0.0631	0.508
AGAATGAGGTTTAGATCAGGGAAACAGAATACAT	-0.22	-0.0854	0.196	-0.146	-0.129	0.678	-0.242	0.0888
AGTCAAAGTTCAGGACGGGGTAACGTAAAGCACG	3.27	5.09	4.51	2.98	3.43	3.8	1.55	2.58
TCATCTAGGTAAATGCTAGGTGAAAGTCCGATCT	0.149	0.279	0.0447	1.17	0.38	1.28	0.631	-0.208
ATACCAAGGTGATCGTGAGGTCGTTGACACTAAC	1.85	2.27	0.855	0.311	1.56	3.63	2.59	2.93
CAAACTAGGTCACGAAAGGTCACAGTCGAATGAC	6.08	7.72	8.69	2.05	7.64	5.11	3.05	2.77
ATAGGTAGGTTACATCCGGGTCATTCAGGCTATG	2.84	3.6	2.45	0.326	2.96	3.77	2.45	3.59
CAAACTAGGTAAAGGTCAAAGTCGGTTTGTGCCA	4.92	6.24	5.71	2.3	6.98	3.87	1.05	2.8
GCTTACGGGCCAAAGGTTATAGCATGAATAGAAT	1.29	2.77	1.04	0.36	3.01	1.58	-0.515	-0.0468
